Measurements reported in PubChem BioAssay (NCATS).
Several values for one entry are separate records, joined by “and”; a condition that tells them apart may be missing. Identical values can stand only once. Records with an inconclusive call do not appear. Activity calls are given as the source filed them. The call rests on the fitted dose curve; in most records, active means well fitted cell-killing curve with a large enough effect; inconclusive means small, poorly fitted or top-dose-only effect, or effect the other way; inactive means no such curve, though single readings can be large or run the other way.

Columns and labels:
[1] = Quantitative High-Throughput drug screen in 47 multiple myeloma cell lines against the NCATS MIPE library collection: KMS34_JCRB cell viability assay (AID 1918985); further: nearly all actives have a fitted effect of over 40% in size
In short: (§1)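 500 cells/well; MIPE 4.0 drugs pin-transferred; 48 h, 37C, 5% CO2. CellTiter-Glo, 5 min RT, luminescence. Controls: DMSO 100%, media 0%.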

[2] = Quantitative High-Throughput drug screen in 47 multiple myeloma cell lines against the NCATS MIPE library collection: XG6_PLB cell viability assay (AID 1919865); further: nearly all actives have a fitted effect of over 40% in size
In short: as §1

[3] = Quantitative High-Throughput drug screen in 47 multiple myeloma cell lines against the NCATS MIPE library collection: VP6_DJ cell viability assay (AID 1919867); further: nearly all actives have a fitted effect of over 40% in size
In short: as §1

[4] = Quantitative High-Throughput drug screen in 47 multiple myeloma cell lines against the NCATS MIPE library collection: OCIMY7_PLB cell viability assay (AID 1918987); further: nearly all actives have a fitted effect of over 65% in size
In short: as §1

[5] = Quantitative High-Throughput drug screen in 47 multiple myeloma cell lines against the NCATS MIPE library collection: OCIMY5_PLB cell viability assay (AID 1918988); further: nearly all actives have a fitted effect of over 65% in size
In short: as §1

[6] = Quantitative High-Throughput drug screen in 47 multiple myeloma cell lines against the NCATS MIPE library collection: OPM1_PLB cell viability assay (AID 1918989); further: nearly all actives have a fitted effect of over 40% in size
In short: as §1

[7] = Quantitative High-Throughput drug screen in 47 multiple myeloma cell lines against the NCATS MIPE library collection: U266_ATCC cell viability assay (AID 1919864); further: nearly all actives have a fitted effect of over 35% in size;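 on viability (% of DMSO control): 0% = media-only wells without cells and 100% = DMSO-only wells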
In short: as §1

[8] = Quantitative High-Throughput drug screen in 47 multiple myeloma cell lines against the NCATS MIPE library collection: XG1_PLB cell viability assay (AID 1919866); further: nearly all actives have a fitted effect of over 35% in size
In short: as §1

[9] = Quantitative High-Throughput drug screen in 47 multiple myeloma cell lines against the NCATS MIPE library collection: SKMM1_PLB cell viability assay (AID 1919863); conditions: SKMM1 myeloma viability, CellTiter-Glo ATP, 48 h; viability: stronger effect = lower value; further: nearly all actives have a fitted effect of over 35% in size
In short: as §1

[10] = Quantitative High-Throughput drug screen in 47 multiple myeloma cell lines against the NCATS MIPE library collection: UTMC2_PLB cell viability assay (AID 1919868); conditions: CellTiter-Glo ATP luminescence, 48 h; viability (% of DMSO control): at 45.8 µM (top of the series); further: nearly all actives have a fitted effect of over 55% in size;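 on viability (% of DMSO control): 100% = DMSO-only wells and 0% = media-only wells without cells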
In short: as §1
Potency means the concentration at half of the fitted maximal effect.

Cc1n[nH]c(C)c1Cc1sc2c(c1C(=O)N1C[C@H](O)CO1)c(=O)n(C)c(=O)n2CC(C)C
inactive: Potency [1] | Potency [2] | Potency [3]

O=C(NOC[C@H](O)CO)c1ccc(F)c(F)c1Nc1ccc(I)cc1F
active: Potency [4] 0.0148 µM | Potency [6] 1.48 µM | Potency [7] 16.6 µM | Potency [2] 0.0074 µM | Potency [8] 0.0296 µM | Potency [3] 0.0372 µM
inactive: Potency [5]

CCC(C)n1ncn(-c2ccc(N3CCN(c4ccc(OC[C@H]5CO[C@](Cn6cncn6)(c6ccc(Cl)cc6Cl)O5)cc4)CC3)cc2)c1=O (stereo partly specified)
inactive: Potency [4] | Potency [6] | Potency [7] | Potency [8]
active: Potency [9] 14.8 µM

Cn1cnc2c(F)c(Nc3ccc(Br)cc3Cl)c(C(=O)NOCCO)cc21
inactive: Potency [10]
active: Potency [4] 0.0469 µM | Potency [5] 9.35 µM | Potency [9] 1.18 µM | Potency [7] 5.26 µM | Potency [8] 0.0935 µM | Potency [3] 0.296 µM

CC(C=CC1=C(C)CCCC1(C)C)=CC=CC(C)=CC(=O)O
active: Potency [4] 2.64 µM | Potency [6] 8.33 µM | Potency [9] 14.8 µM | Potency [7] 2.09 µM | Potency [2] 935 nM and 5.26 µM | Potency [8] 1.87 µM and 16.6 µM

NC(=O)c1ccc(-c2nc(-c3ccc4c(c3)OCO4)c(-c3ccccn3)[nH]2)cc1
active: Potency [1] 2.64 µM
inactive: Potency [7] | Potency [2]

CNC(=O)c1ccc(C)c(-n2c(C)cc(OCc3ccc(F)cc3F)c(Br)c2=O)c1
inactive: viability [9] 116% | Potency [7]
active: Potency [4] 8.33 µM | Potency [6] 13.2 µM | Potency [2] 16.6 µM | Potency [8] 6.62 µM | Potency [3] 16.6 µM

COc1ccccc1[C@H](c1cccc2ccccc12)[C@@](C)(C#N)C(=O)N1CCC(c2cccc(C(F)(F)F)c2)CC1
active: Potency [4] 5.9 µM | Potency [6] 5.9 µM | Potency [9] 5.9 µM | Potency [2] 4.69 µM | Potency [8] 3.32 µM | Potency [3] 5.26 µM | Potency [10] 5.26 µM

CN(C(=O)c1ccc(F)cc1C(F)(F)F)C1CCN(c2nnc(-c3ccnn3C)c3ccccc23)CC1
inactive: Potency [6]
active: Potency [4] 0.372 µM | Potency [8] 13.2 µM | Potency [3] 16.6 µM

CCn1c(-c2nonc2N)nc2c(C#CC(C)(C)O)ncc(OC[C@H]3CCCNC3)c21
active: Potency [4] 8.33 µM | Potency [6] 0.148 µM | Potency [7] 23.5 µM | Potency [2] 18.7 µM | Potency [3] 14.8 µM | Potency [10] 0.059 µM

Cn1cnc([N+](=O)[O-])c1Sc1ncnc2nc[nH]c12
active: Potency [4] 11.8 µM | Potency [6] 4.69 µM | Potency [7] 10.5 µM | Potency [8] 5.26 µM | Potency [3] 16.6 µM | Potency [10] 5.26 µM

CCn1c(-c2nonc2N)nc2cnc(Oc3cccc(NC(=O)c4ccc(OCCN5CCOCC5)cc4)c3)cc21
active: Potency [4] 2.35 µM | Potency [6] 16.6 µM | Potency [2] 20.9 µM | Potency [3] 8.33 µM | Potency [10] 0.935 µM

Cc1[nH]c(=O)c(C#N)cc1-c1ccc2nccn2c1
inactive: Potency [4] | Potency [6] | Potency [7] | Potency [8]

O=C(C1CC1)N1CC[C@@H](Cn2c(-c3ccc(-c4ccc5occc5c4)cc3)nc3cnccc32)C1
active: Potency [5] 4.18 µM | Potency [8] 16.6 µM
inactive: viability [9] 107%

Cc1oncc1C(=O)Nc1ccc(C(F)(F)F)cc1
active: Potency [2] 4.69 µM | Potency [8] 16.6 µM
inactive: Potency [4] | viability [9] 115% | Potency [10]

COc1ccc2c3n(c(=NC(=O)c4cccnc4)nc2c1OC)CCN3
active: Potency [4] 0.0743 µM | Potency [6] 16.6 µM | Potency [9] 0.148 µM | Potency [2] 0.59 µM | Potency [8] 1.48 µM | Potency [3] 1.48 µM | Potency [10] 3.32 µM

CCC(C)(C)C(=O)O[C@H]1C[C@@H](C)C=C2C=C[C@H](C)[C@H](CC[C@@H]3C[C@@H](O)CC(=O)O3)[C@H]21
active: Potency [5] 18.7 µM | Potency [6] 8.33 µM | Potency [9] 18.7 µM | Potency [2] 18.7 µM | Potency [8] 9.35 µM | Potency [3] 16.6 µM | Potency [10] 14.8 µM

N#CC[C@H](C1CCCC1)n1cc(-c2ncnc3[nH]ccc23)cn1
active: Potency [4] 18.7 µM | Potency [6] 6.62 µM | Potency [9] 6.62 µM | Potency [7] 18.7 µM | Potency [10] 9.35 µM

CCCc1nn(C)c2c(=O)[nH]c(-c3cc(S(=O)(=O)N4CCN(C)CC4)ccc3OCC)nc12
active: Potency [5] 7.43 µM | Potency [7] 20.9 µM

CCCS(=O)(=O)Nc1ccc(F)c(C(=O)c2c[nH]c3ncc(-c4ccc(Cl)cc4)cc23)c1F
active: Potency [4] 5.9 µM | Potency [7] 5.26 µM | Potency [2] 2.96 µM | Potency [8] 7.43 µM | Potency [3] 18.7 µM | Potency [10] 14.8 µM

CC1(C)CNc2cc(NC(=O)c3cccnc3NCc3ccncc3)ccc21
inactive: Potency [6]
active: Potency [4] 0.372 µM | Potency [3] 1.66 µM

COc1cc(F)c(F)c(Nc2ccc(I)cc2F)c1NS(=O)(=O)C1(C[C@H](O)CO)CC1
active: Potency [4] 16.6 µM | Potency [6] 11.8 µM | Potency [7] 16.6 µM

Nc1nc2[nH]cc(CCc3ccc(C(=O)N[C@@H](CCC(=O)O)C(=O)O)cc3)c2c(=O)[nH]1
inactive: Potency [4] | Potency [2] | Potency [8]
active: Potency [6] 2.96 µM | Potency [9] 5.26 µM
